Molecules are shown by their SMILES.

The values below come from ChEMBL document CHEMBL3433997, “St. Jude Leishmania screening dataset” (2016).

The first assay has as its target Hexose transporter 1 (Plasmodium falciparum) (UniProt O97467). The assay can be described thus: ST_JUDE_LEISH: Cytotoxicity at 2uM final concentration against transgenic Leishmania Mexicana promastigotes LmPfHT that are glucose transport deficient and complemented with the Plasmodium falciparum hexose transporter. Activity is measured by DNA content using SYBR green in vitro. Type of assay: functional.
`c1cc(CNCCc2ccncc2)cc(-c2csc(-c3nc4ccccc4[nH]3)c2)c1`: the inhibition was -1.59%.

Consider `CCC(Cc1cnc2nc(N)nc(N)c2n1)c1ccc(C(=O)O)cc1` (stereo not given), for which the inhibition was determined as 1.88%.

On to `N#Cc1ccc2[nH]cc(CN3CCC4(CC3)CN(CCNCc3ccccc3)C(=O)O4)c2c1`, for which the inhibition was found to be 4.4%.

In the case of `C#CCOc1ccc2ccccc2c1CNCCCCCCNCc1c(OCC#C)ccc2ccccc12`, the inhibition is 2.21%.

`CC1CCC2(CC1)NC(N)=NC(=N)N2OCCCCCCCCO` (stereo not given): the inhibition stood at 4.43%.

For `CNCCNCc1cccc(-c2ccc(-c3nc4ccccc4[nH]3)cc2)c1`, the inhibition came out at 0.67%.

On to `COCCn1c(-c2cccc(Cl)c2)nn(-c2ccc([N+](=O)[O-])cc2Cl)c1=S`, for which the inhibition came to 6.65%.

As for `O=C(Nc1ccc(-c2csc(-c3nc4ccccc4[nH]3)c2)cc1)Nc1ccsc1`, the inhibition was 0.76%.

For the molecule `COc1ccccc1NC(=O)c1cc(C(=O)c2cc(Cl)ccc2O)cn(-c2ccccc2OC)c1=O`, the inhibition was 5.3%.

Turning to `CC(C)(C)c1cc(NC(=O)c2ccc(Cl)c([N+](=O)[O-])c2)cc(C(C)(C)C)c1`, the inhibition was 6.88%.

`O=S(=O)(NC1CCN(c2ccnc3cc(Cl)ccc23)C1)c1ccc(F)cc1` (stereo not given): the inhibition turned out to be 1.68%.

`CC/N=C(/NCCCCCCN/C(=N/CC)NCc1ccccc1)NCc1ccccc1`: the inhibition was -0.55%.

As to `CCCN(CCCCNC(=O)c1ccc(-c2cccnc2)cc1)C1CCc2c(O)cccc2C1` (stereo not given), the inhibition came out at 2.13%.

Take `CCCCC(=O)Nc1nc2ccc([N+](=O)[O-])cc2s1`: the inhibition amounted to 2.81%.

As to `COc1ccc(CNC(=O)c2cc3c(=O)n4ccccc4nc3n(CCc3ccccc3)c2=N)cc1`, the inhibition was found to be 12%.

On to `CCCCN1CC[C@@H](CCC(O)c2ccnc3ccc(OCCC(C)C)cc23)[C@@H](CC)C1` (stereo not given in full), for which the inhibition stood at 4.04%.

Turning to `O=S(=O)(NC1CCCCN(Cc2ccccc2O)C1)c1ccc(C(F)(F)F)cc1` (stereo not given), the inhibition was found to be 4.93%.

With `CCc1cc(C(=O)c2cccc(C)c2)c(NC(=O)CN2CCN(C(=O)c3ccco3)CC2)s1`, the inhibition was 2.67%.

On to `O=C(/C=C/c1ccc(Cl)cc1Cl)NCCCCCN1CCC(c2c[nH]c3ccccc23)CC1`, for which the inhibition was 0.6%.

As to `CCNc1cc(C)nc(Nc2ccc(NC(=O)c3ccc(OC)c(OC)c3)cc2)n1`, the inhibition came out at 1.84%.

Turning to `Fc1ccc2[nH]c(-c3ccc(-c4ccc(CNCCN5CCNCC5)cc4)s3)nc2c1`, the inhibition came to 1.98%.

Consider `CCOc1cc(CC)ccc1C1CCN(CCN2CCC(CNC(=O)c3ccc(-c4ccc(C#N)cc4)cc3)CC2)CC1`, for which the inhibition came out at 13%.

In the case of `CCOc1cc(C(=O)Nc2ccc(-c3nc4ccccc4[nH]3)cc2)cc(OCC)c1OCC`, the inhibition stood at 5.32%.

As for `Cc1ccc2nc(C)cc(NC(=O)Nc3ccc(N(C)C)cc3)c2c1`, the inhibition stood at 5.69%.

Take `CCNc1cc(C(=O)N[C@@H](Cc2ccccc2)[C@H](O)CNC2(C)CCCCC2)cc(N2CCCCS2(=O)=O)c1`: the inhibition is -0.16%.

For `Cc1cccc(-c2ccc(NC(=O)C3CCN(Cc4cccc(O)c4)CC3)cc2)c1`, the inhibition was determined as 1.99%.

Turning to `CN(C)CCNCc1ccc(-c2ccc3c(Nc4ccc(Cl)cc4F)ccnc3c2)o1`, the inhibition was 0.82%.

`c1ccc(CN2CCc3cc4nccc(N5CCNCC5)c4cc32)cc1`: the inhibition is -1.76%.

In the case of `Cc1[nH]c(C)c(-c2ccc(-c3ccccc3Cl)nc2)c(=O)c1Cl`, the inhibition turned out to be 3.94%.

Take `Cn1cncc1C(=O)Nc1cccc(-c2ccc(-c3nc4ccccc4[nH]3)cc2)c1`: the inhibition was -2.33%.

Consider `COc1cc2c(cc1C(F)(F)F)N(C(=O)Nc1cc(-c3ccncc3)cc(-c3cccnc3)c1)CC2`, for which the inhibition was -0.38%.

In the case of `O=C(/C=C/c1ccc(Cl)c(Cl)c1)NCCCCCN1CCC(NC(=O)c2ccc(F)cc2F)CC1`, the inhibition came out at 5.55%.

Consider `CNC(=O)CNC(=O)COc1cccc2ccccc12`, for which the inhibition was 1.21%.

In the case of `O=C(C=Cc1ccc(F)cc1)N1CCN(S(=O)(=O)c2ccc(Cl)cc2)CC1`, the inhibition was -1.62%.

As to `O=C(Cn1c(CCc2cccc(F)c2F)cc(=O)c2cccnc21)N(CCN1CCCC1)Cc1ccc(-c2ccc(C(F)(F)F)cc2)cc1`, the inhibition came to 2.76%.

As for `CN1CCN(CCCN(Cc2ccc(-c3cccc(CNC4CCCC4)c3)cc2)C(=O)/C=C/c2ccccc2)CC1`, the inhibition was 9.42%.

In the case of `CCCN(Cc1nnc(-c2cccs2)o1)C(=O)CSc1nnnn1-c1ccc(C)c(C)c1`, the inhibition was found to be 11.8%.

Regarding `CCCCCNC(=N)c1ccc(OCCCCCOc2ccc(C(=N)NCCCCC)cc2)cc1`, the inhibition was determined as 25.9%.

On to `C=CCOC(=O)N1CCC(CNCc2cccc(-c3ccc(-c4nc5ccccc5[nH]4)s3)c2)C1` (stereo not given), for which the inhibition is 1.79%.

As for `CCOC(=O)c1ccc(NC(=O)Nc2cccc(-c3cccc(-c4nc5cccc(C)c5[nH]4)c3)c2)cc1`, the inhibition was determined as 3.22%.

A further assay deals with Glucose transporter (Leishmania mexicana) (UniProt O61059). The experiment in a line: ST_JUDE_LEISH: Cytotoxicity at 2uM final concentration against transgenic Leishmania Mexicana promastigotes LmGT2 that are glucose transport deficient and complemented with the L. Mexicana glucose transporter 2. Activity is measured by DNA content using SYBR green in vitro. The assay is classed as functional.
`c1cc(CNCCc2ccncc2)cc(-c2csc(-c3nc4ccccc4[nH]3)c2)c1`: the inhibition stood at 1.05%.

As to `CCC(Cc1cnc2nc(N)nc(N)c2n1)c1ccc(C(=O)O)cc1` (stereo not given), the inhibition came to 2.49%.

Regarding `N#Cc1ccc2[nH]cc(CN3CCC4(CC3)CN(CCNCc3ccccc3)C(=O)O4)c2c1`, the inhibition is -0.76%.

As to `C#CCOc1ccc2ccccc2c1CNCCCCCCNCc1c(OCC#C)ccc2ccccc12`, the inhibition was determined as 0.87%.

Take `CC1CCC2(CC1)NC(N)=NC(=N)N2OCCCCCCCCO` (stereo not given): the inhibition worked out at 2.52%.

For the molecule `CNCCNCc1cccc(-c2ccc(-c3nc4ccccc4[nH]3)cc2)c1`, the inhibition was -0.51%.

As for `COCCn1c(-c2cccc(Cl)c2)nn(-c2ccc([N+](=O)[O-])cc2Cl)c1=S`, the inhibition was found to be 7.62%.

For `O=C(Nc1ccc(-c2csc(-c3nc4ccccc4[nH]3)c2)cc1)Nc1ccsc1`, the inhibition was 0.44%.

For the molecule `COc1ccccc1NC(=O)c1cc(C(=O)c2cc(Cl)ccc2O)cn(-c2ccccc2OC)c1=O`, the inhibition worked out at 4.07%.

`CC(C)(C)c1cc(NC(=O)c2ccc(Cl)c([N+](=O)[O-])c2)cc(C(C)(C)C)c1`: the inhibition stood at 6.21%.

On to `O=S(=O)(NC1CCN(c2ccnc3cc(Cl)ccc23)C1)c1ccc(F)cc1` (stereo not given), for which the inhibition was 1.83%.

`CC/N=C(/NCCCCCCN/C(=N/CC)NCc1ccccc1)NCc1ccccc1`: the inhibition was -2.09%.

Regarding `CCCN(CCCCNC(=O)c1ccc(-c2cccnc2)cc1)C1CCc2c(O)cccc2C1` (stereo not given), the inhibition is 3.11%.

`CCCCC(=O)Nc1nc2ccc([N+](=O)[O-])cc2s1`: the inhibition was -0.58%.

`COc1ccc(CNC(=O)c2cc3c(=O)n4ccccc4nc3n(CCc3ccccc3)c2=N)cc1`: the inhibition stood at 9.96%.

With `CCCCN1CC[C@@H](CCC(O)c2ccnc3ccc(OCCC(C)C)cc23)[C@@H](CC)C1` (stereo not given in full), the inhibition is 3.24%.

`O=S(=O)(NC1CCCCN(Cc2ccccc2O)C1)c1ccc(C(F)(F)F)cc1` (stereo not given): the inhibition amounted to 0.86%.

With `CCc1cc(C(=O)c2cccc(C)c2)c(NC(=O)CN2CCN(C(=O)c3ccco3)CC2)s1`, the inhibition was 2.44%.

As to `O=C(/C=C/c1ccc(Cl)cc1Cl)NCCCCCN1CCC(c2c[nH]c3ccccc23)CC1`, the inhibition stood at 1.57%.

For `CCNc1cc(C)nc(Nc2ccc(NC(=O)c3ccc(OC)c(OC)c3)cc2)n1`, the inhibition came out at 2.34%.

In the case of `Fc1ccc2[nH]c(-c3ccc(-c4ccc(CNCCN5CCNCC5)cc4)s3)nc2c1`, the inhibition was -0.23%.

For `CCOc1cc(CC)ccc1C1CCN(CCN2CCC(CNC(=O)c3ccc(-c4ccc(C#N)cc4)cc3)CC2)CC1`, the inhibition is 13.1%.

Turning to `CCOc1cc(C(=O)Nc2ccc(-c3nc4ccccc4[nH]3)cc2)cc(OCC)c1OCC`, the inhibition was 2.55%.

Take `Cc1ccc2nc(C)cc(NC(=O)Nc3ccc(N(C)C)cc3)c2c1`: the inhibition stood at 7.68%.

For `CCNc1cc(C(=O)N[C@@H](Cc2ccccc2)[C@H](O)CNC2(C)CCCCC2)cc(N2CCCCS2(=O)=O)c1`, the inhibition was -0.26%.

Consider `Cc1cccc(-c2ccc(NC(=O)C3CCN(Cc4cccc(O)c4)CC3)cc2)c1`, for which the inhibition was -0.58%.

For the molecule `CN(C)CCNCc1ccc(-c2ccc3c(Nc4ccc(Cl)cc4F)ccnc3c2)o1`, the inhibition was -1.76%.

As for `c1ccc(CN2CCc3cc4nccc(N5CCNCC5)c4cc32)cc1`, the inhibition was 0.88%.

For the molecule `Cc1[nH]c(C)c(-c2ccc(-c3ccccc3Cl)nc2)c(=O)c1Cl`, the inhibition turned out to be 3.11%.

Take `Cn1cncc1C(=O)Nc1cccc(-c2ccc(-c3nc4ccccc4[nH]3)cc2)c1`: the inhibition was -0.9%.

In the case of `COc1cc2c(cc1C(F)(F)F)N(C(=O)Nc1cc(-c3ccncc3)cc(-c3cccnc3)c1)CC2`, the inhibition is -0.7%.

Consider `O=C(/C=C/c1ccc(Cl)c(Cl)c1)NCCCCCN1CCC(NC(=O)c2ccc(F)cc2F)CC1`, for which the inhibition was -1.5%.

Consider `CNC(=O)CNC(=O)COc1cccc2ccccc12`, for which the inhibition worked out at 2.7%.

In the case of `O=C(C=Cc1ccc(F)cc1)N1CCN(S(=O)(=O)c2ccc(Cl)cc2)CC1`, the inhibition stood at 4.67%.

As to `O=C(Cn1c(CCc2cccc(F)c2F)cc(=O)c2cccnc21)N(CCN1CCCC1)Cc1ccc(-c2ccc(C(F)(F)F)cc2)cc1`, the inhibition amounted to 1.23%.

With `CN1CCN(CCCN(Cc2ccc(-c3cccc(CNC4CCCC4)c3)cc2)C(=O)/C=C/c2ccccc2)CC1`, the inhibition turned out to be 6.94%.

As to `CCCN(Cc1nnc(-c2cccs2)o1)C(=O)CSc1nnnn1-c1ccc(C)c(C)c1`, the inhibition came to 9.19%.

Turning to `CCCCCNC(=N)c1ccc(OCCCCCOc2ccc(C(=N)NCCCCC)cc2)cc1`, the inhibition was 5.15%.

`C=CCOC(=O)N1CCC(CNCc2cccc(-c3ccc(-c4nc5ccccc5[nH]4)s3)c2)C1` (stereo not given): the inhibition worked out at 1.26%.

Take `CCOC(=O)c1ccc(NC(=O)Nc2cccc(-c3cccc(-c4nc5cccc(C)c5[nH]4)c3)c2)cc1`: the inhibition is 1.01%.
